These results are taken from PubChem BioAssay (NCI).

SMILES strings stand for the structures. About 83,000 compounds went through this panel and 20% of them were active in at least one assay; those are over-represented in the sample as a whole.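 Interpretation: 100, growth as untreated; towards 0, rising growth inhibition; 0, no net growth; 0 to -100, cell death. Compounds scoring below 10 were considered active.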 Values without a mark were called inactive. Calls of active or inactive are those of the source.

What all share (assay): NCI-60 one-dose screen, 48 h (100 = growth as untreated, 0 = no growth, -100 = all killed)
What all share (conditions): 10 µM unless noted

The test system of test [1] is SK-MEL-2 melanoma.
Test [2] has as its system EKVX NSCLC.
The subject of test [3] is UO-31 renal.
The test system of test [4] is TK-10 renal.
For test [5], the system named is ACHN renal.
Test [6] has as its system CAKI-1 renal.
The subject of test [7] is A498 renal.
Test [8] deals with CCRF-CEM leukemia.
Test [9] deals with MOLT-4 leukemia.
Test [10] concerns RPMI-8226 leukemia.
The test system of test [11] is OVCAR-8 ovarian.
Test [12] has as its system OVCAR-5 ovarian.
The test system of test [13] is OVCAR-4 ovarian.
In test [14] the test system is SK-OV-3 ovarian.
In test [15] the test system is IGROV1 ovarian.
Test [16] concerns OVCAR-3 ovarian.
For test [17], the system named is HS 578T breast.
The subject of test [18] is NCI/ADR-RES ovarian.
Test [19] concerns SN12C renal.
Test [20] has as its system SR leukemia.

For `O=C(C[C@@]1(O)C(=O)Nc2c(Cl)ccc(Cl)c21)c1ccc(C2CC2)cc1`, the growth in test [1] was 43.1%; in test [2], 46.5%; in [3] it was 37.9%; in [4], 70.4%; in [5] it was 39.6%; in test [6], 34.4%. The growth was -32.7% (active) in test [7]; 15.9% in test [8]; 18.9% in [9]; 23.4% in test [10]; 29.7% in test [11]; 33.4% in test [12]. Besides, the growth in test [13] was 54.3%; in [14], 38.6%; in [15], 22.9%; in [16] it was -11.9% (active); in test [17] it was 7.19% (active); in test [18] it was 5.4% (active).

On to `CS(=O)(=O)c1ccc(N/N=C/c2c(-c3ccc(S(C)(=O)=O)cc3)[nH]c3ccc(F)cc23)cc1`, for which the growth in test [1] was 3.8% (active); in test [2], 64.2%; in [3] it was 53.8%; in [4], 35.2%; in test [5] it was 48.2%; in test [6], 57.5%. Moreover, the growth in test [7] was 25.9%; in [8] it was 4.8% (active); in [9], -1.41% (active); in [10] it was -41.7% (active); in test [11], 26.1%; in test [12], 75.1%. The growth in test [13] was 40.2%; in [14], 54.6%; in test [15] it was 35.4%; in [16] it was 41.7%; in [17], 5.71% (active); in test [18] it was 91.5%.

For `COc1ccc(NC(=O)C(=O)c2c[nH]c3ccc(F)cc23)cc1`, the growth in test [1] is 106%; in [19], 98.9%; in test [3], 96.4%; in test [4], 132%; in test [5], 93.8%; in test [6], 93.1%. Further, the growth in test [7] was 65.8%; in test [8], 97.8%; in [9], 90.8%; in test [20], 81.4%; in [10], 92.7%; in test [11], 99%. Besides, the growth is 106% in test [12]; 102% in [13]; 89.4% in test [14]; 118% in test [15]; 99.8% in test [16]; 104% in test [17]. Further, the growth in [18] is 96.2%.

For the molecule `O=c1[nH]c(NCc2nnnn2-c2ccc(Br)cc2)nc2sc3c(c12)CCCC3`, the growth in test [1] is 108%; in test [19] it was 97.6%; in test [3], 77.9%; in [4], 98.1%; in test [5], 98.9%; in test [6], 89.6%. Besides, the growth is 84.6% in test [7]; 90.8% in test [8]; 76.9% in [9]; 86.3% in test [20]; 87.3% in [10]; 81.4% in test [11]. The growth in [12] was 100%; in test [13], 95.2%; in [14], 90.6%; in test [15], 104%; in test [16], 97.8%; in [17], 100%. In [18], the growth was 103%.

With `[2H]c1nc(Nc2ncc(F)c(-c3cc(F)c4nc(C)n(C(C)C)c4c3)n2)c([2H])c([2H])c1CN1CCN(C([2H])([2H])C([2H])([2H])[2H])CC1`, the growth in test [1] was 50.1%; in test [2], 51.7%; in test [3] it was 23.2%; in test [4] it was 21.6%; in [7], 44.3%; in test [8], 35.2%. Also, the growth was 21.1% in test [9]; 36.3% in [20]; 42.8% in [10]; 67.1% in test [11]; 55.6% in test [12]; 74.2% in [13]. Besides, the growth is 18.8% in test [14]; 47.3% in [15]; 71% in test [16]; 35.7% in test [17]; 81% in test [18].

Turning to `O=C(Nc1ccccc1Cl)OCCN1CCOCC1`, the growth in test [1] was 96.7%; in test [2], 104%; in [3], 92.4%; in test [4] it was 92.8%; in [7] it was 129%; in test [8] it was 86%. Moreover, the growth in test [9] was 92.3%; in [20] it was 103%; in test [10] it was 101%; in [11] it was 107%; in test [12] it was 110%; in test [13], 110%. For the same molecule, the growth in test [14] was 112%; in test [15] it was 107%; in test [16], 105%; in test [18] it was 104%.

For the molecule `O=C(NCc1cccnc1)c1cc(-c2csc3c(=O)cc(N4CCOCC4)oc23)cc2c1OCCO2`, the growth in [1] was 51.1%; in test [2] it was 62.5%; in test [3], 30.3%; in test [4] it was 14.1%; in test [5], 34.5%; in test [6] it was 31.1%. The growth was 39.9% in test [7]; 39.6% in test [8]; 9.21% (active) in test [10]; 38% in test [11]; 31.3% in test [12]; 50.3% in test [13]. Besides, the growth in [14] is 8.37% (active); in [15], 7.23% (active); in [17] it was 8.92% (active); in test [18] it was 89.3%.
